Compound activity from PubChem.
Only some compounds are listed: those with a hit (about 2.8% of all), similar ones and a draw of the others.
Pol beta inh – qHTS Assay for Inhibitors of DNA Polymerase Beta; P06746; Pol beta primer extension/strand displacement, fluorescence kinetic; Potency, µM (top dose mostly 114 µM), inactives show at the top dose activity change, negative = inhibition, hits mostly inhibitors; actives 1.3% (n = 340,000); AID 485314, 2010; also: potency is read from the fitted curve at half-maximal effect; % is scaled to controls: 0 for no effect and ±100 for the full control effect
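Pol beta (10 nM) and compounds were preincubated 15 min at room temperature, then 50 nM substrate (final) started primer extension/strand displacement. Reads were taken at 0 and 10 min; concentration-response data were fitted to a four-parameter Hill equation.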
POLH inh – qHTS for Inhibitors of Polymerase Eta; DNA polymerase eta (Homo sapiens), Q9Y253; recombinant Pol eta, fluorescent DNA replication assay; Potency, µM (doses to about 114 µM), inactives show top-dose activity change, negative = inhibition, hits mostly inhibitors; actives 1.2% (n = 390,000); also: potency is read from the fitted curve at half-maximal effect; % is scaled to controls: 0 for no effect and ±100 for the full control effect
Target sequence (Q9Y253 whole entry, looked up): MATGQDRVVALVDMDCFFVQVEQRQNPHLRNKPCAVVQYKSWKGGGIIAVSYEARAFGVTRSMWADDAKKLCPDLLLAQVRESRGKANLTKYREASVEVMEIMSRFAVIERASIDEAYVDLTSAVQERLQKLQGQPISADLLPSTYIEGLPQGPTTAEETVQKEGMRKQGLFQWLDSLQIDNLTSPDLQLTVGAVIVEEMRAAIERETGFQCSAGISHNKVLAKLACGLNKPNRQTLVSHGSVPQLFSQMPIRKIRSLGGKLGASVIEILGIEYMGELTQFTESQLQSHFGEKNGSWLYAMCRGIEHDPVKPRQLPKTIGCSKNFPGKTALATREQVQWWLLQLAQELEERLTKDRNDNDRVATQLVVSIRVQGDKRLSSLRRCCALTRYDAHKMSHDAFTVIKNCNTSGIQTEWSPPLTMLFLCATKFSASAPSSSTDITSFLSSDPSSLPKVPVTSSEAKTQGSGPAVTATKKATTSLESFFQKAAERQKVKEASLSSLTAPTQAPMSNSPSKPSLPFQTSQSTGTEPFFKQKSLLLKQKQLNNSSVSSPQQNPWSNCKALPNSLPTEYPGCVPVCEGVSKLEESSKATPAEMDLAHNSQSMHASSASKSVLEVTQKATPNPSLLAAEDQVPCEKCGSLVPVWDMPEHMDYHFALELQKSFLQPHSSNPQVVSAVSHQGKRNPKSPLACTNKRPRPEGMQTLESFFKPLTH
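Pol eta at 10 nM preincubated with compounds 15 min at room temperature; reaction started with fluorescent substrate (50 nM final) and read kinetically at 0 and 10 min.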
PI5P4Ka inh – qHTS for Inhibitors of phosphatidylinositol 5-phosphate 4-kinase (PI5P4K) | max response, % | actives 1.2% (n = 330,000) | PI5P4Kalpha enzyme, ADP-Glo luminescence, 60 min; hits give low values | Phosphatidylinositol 5-phosphate 4-kinase type-2 alpha (Homo sapiens), P48426 | AID 652105, 2013; active = max response of -50% or lower; inconclusive = between -30% and -50%; inactive = -30% or higher; also: value at the top dose of about 77 µM; % is scaled to controls: 0 for no effect and ±100 for the full control effect
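Controls without substrate or without enzyme flank wells where PI5P4Kalpha converts substrate using 5 microM ATP (final). Incubation lasts 60 minutes at room temperature; ADP formed is read by ADP-Glo luminescence.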
Pol kappa inh – qHTS for Inhibitors of Polymerase Kappa. actives 0.53% (n = 400,000). Potency, µM (top dose mostly 107 µM), for the others: top-dose activity, negative = inhibition, most hits filed as inhibitors. purified Pol kappa, fluorescent DNA synthesis assay, 10 min. DNA polymerase kappa (Homo sapiens), Q9UBT6; also: potency is read from the fitted curve at half-maximal effect; % is scaled to controls: 0 for no effect and ±100 for the full control effect
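First, compounds were pin-transferred onto 10 nM Pol kappa. After 15 min at room temperature, substrate was added to 50 nM final. Fluorescence was then measured kinetically at 0 and 10 min.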
POLI inh – qHTS for Inhibitors of Polymerase Iota. DNA polymerase iota (Homo sapiens), Q9UNA4. Pol iota fluorescent replication assay, 10 min. Potency, µM (titrated, usually from 115 µM), for inactives: at the highest dose activity, negative = inhibition, actives largely listed as inhibitors. actives 1% (n = 390,000). AID 588590, 2011; also: potency is read from the fitted curve at half-maximal effect
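Fluorescent replication assay read twice, at 0 min and 10 min after adding 50 nM (final) substrate. Enzyme (10 nM) and compounds were first incubated 15 min at room temperature; enzyme-free buffer wells were negative controls.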
FEN1 inhibitor – qHTS Assay for the Inhibitors of Human Flap endonuclease 1 (FEN1). Potency, µM (doses to about 114 µM), without a hit: at the top dose activity change, negative = inhibition, most hits filed as inhibitors. Recombinant FEN1 flap cleavage, fluorescence, 15 min. actives 0.35% (n = 390,000); also: potency is read from the fitted curve at half-maximal effect; % is scaled to controls: 0 for no effect and ±100 for the full control effect; nearly all actives have a fitted effect of over 65% in size
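Recombinant FEN1 (10 nM) was preincubated with pin-transferred compounds for 15 min at room temperature, then flap DNA substrate (50 nM final) was added. Plates were read at 0 and 15 min, and normalized concentration–response data were fitted to a four-parameter Hill equation.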
Starred values were filed as active, the others as inactive; ? = inconclusive; . = no result given; [ ] = another dose, or the depositor's remark. Unless noted, calls follow the shape of the dose curve; as a rule, active = well fitted curve in the direction sought with a large enough effect; inconclusive = small, poorly fitted or top-dose-only effect, or another doubt; inactive = no such curve, though single readings can be large; an effect the other way counts as inactive or inconclusive.

SMILES	Pol beta inh	POLH inh	PI5P4Ka inh	Pol kappa inh	POLI inh	FEN1 inhibitor
O=C(c1ccc([N+](=O)[O-])cc1)c1cc2ccc(O)cc2oc1=O	0%	-3%	?	-6%	30%	0%
Cc1ccccc1OCCC(=O)OCC(=O)NNC(=O)c1cccs1	.	-11%	2	-7%	-1%	-12%
Cn1c(SCC(=O)Nc2ccccc2)nnc1-c1ccccc1	-10%	-7%	.	-7%[60.1 µM]	12%	12%
O=[N+]([O-])c1cc(-c2csc(NCCc3nc4cc(C(F)(F)F)ccc4n3CCCO)n2)ccc1Cl	.	?	-12	-1%	13µM*	-2%
CCn1nc(CC(=O)Nc2ccc(-n3cnnn3)c(OC)c2)c2ccccc2c1=O	32µM*	?	-2	-21%	1%	-1%
O=c1cc(-c2ccccc2Cl)oc2cc(O)cc(O)c12	?	-10%	0	-5%	5%	-18%
CCOc1ccc2nc3cc(N=Nc4ccc(N)nc4N)ccc3c(N)c2c1	.	45µM*	?	?	?	7.1µM*
CN(C)/C=C/c1c([N+](=O)[O-])c2ccc(O)cc2n1-c1ccccc1	-4%	-7%	-59*	4%	31%	-34%
Cc1ccc(NC(=O)c2cc(S(=O)(=O)N3CCCC(C)C3)cn2C)c(Br)c1 (centres undefined)	0%	-10%	.	-12%[60.1 µM]	-8%	18%
Cc1ccc(C(=O)Nc2ccc(O)c(C(=O)O)c2)o1	?	14µM*	-22	-31%	9%	-9%
CN(CC(=O)Nc1ccc(F)cc1)C(=O)c1ccc(OCc2cn3ccccc3n2)cc1	.	0%	-1	-23%	?	-5%
CC(C)n1c(=O)c2c(O)cc(=O)oc2c2ccccc21	18µM*	-29%	.	?	?	?
O=c1c(S(=O)(=O)c2ccc(Cl)cc2)cn(Cc2ccccc2)c2ccc(F)cc12	-18%	-10%	-4	0%	56%	-2%
Cc1ccc(NC(=O)C2CCN(S(=O)(=O)c3cc([N+](=O)[O-])ccc3Cl)CC2)nc1	.	?	-23	?	?	-17%
CC(=O)Nc1ccc(S(=O)(=O)Nc2nc3ccccc3nc2Nc2ccc(O)c(C(=O)O)c2)cc1	15%	-9%	-23	79µM*	20µM*	?
COc1ccc(-c2cc(=O)c3cc(OC)ccc3[nH]2)cc1	14%	1%	-13	4%	35µM*	-19%
COc1ccc(/C=C2/SC(=S)N(CC(=O)O)C2=O)cc1OCc1ccc(Cl)cc1	?	?	-12	-4%	-1%	?
COc1ccc(/C=C2\SC(=S)N(CCC(=O)Nc3ccc(O)cc3)C2=O)cc1	2%	-7%	-6	-5%	92%	-1%
NC(=O)[C@@H]1CCNc2c(I)cc([N+](=O)[O-])cc2C(=O)N[C@@H](CO)C(=O)N[C@@H](Cc2ccc(O)cc2)C(=O)N1	3%	.	.	.	.	.
C=CCN1CCN(C(c2ccccc2)c2nnnn2CCC(C)C)CC1 (centres undefined)	3%	2%	-59*	-13%	?	1%
COc1ccc(-c2nc(SCCOc3ccccc3Cl)n3[nH]c(=O)cc3n2)cc1	-31%	-5%	.	-21%	-20%	-25%
Cc1ccc(N2NC(=O)/C(=C\c3cc4c(cc3[N+](=O)[O-])OCO4)C2=O)cc1C	20µM*	?	-57*	-17%	?	-16%
Cc1ccc(Nc2n[nH]c(=S)s2)cc1	.	-12%	-68*	.	.	.
Cc1nc2c(c(C)c1CCC(=O)Nc1cccc(C(F)(F)F)c1)c(=O)n(C)c(=O)n2C	31%	-16%	.	7%	11%	-4%
CNC(=O)COc1ccc(Nc2nnc(-c3ccc(C)c(S(N)(=O)=O)c3)c3ccccc23)cc1	3%	40µM*	12	-9%	126%	2%
CCOc1ccc(C(=O)C(C)OC(=O)CN2C(=O)NC(C)(C)C2=O)cc1 (centres undefined)	.	-20%	4	-4%	26%	-8%
